Experiments:
Assay in all cases: thermal shift delta Tm vs DMSO control; higher = stronger stabilization (binding)
Conditions in all cases: 12.5 µM; protein concentration 2 µM
[1] = tested on: LOC_OS02G45750-cb003
How it was run: (§1)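 The melting temperature shift given here is a triplicate mean, measured against protein that received only DMSO. Melting temperatures came from Boltzmann fits of differential scanning fluorimetry data on E. coli-expressed, purified rice kinase domain constructs. Each 19.5 μl well contained 2 μM kinase, 100 mM potassium phosphate pH 7.5, 150 mM NaCl, 10% glycerol, 5 × SYPRO Orange and compound in DMSO. Plates were scanned from 25°C to 95°C at 0.05°C/s.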

[2] = tested on: LOC_OS02G54510-cb004
How it was run: as §1

[3] = tested on: LOC_OS03G04050-cb001
How it was run: as §1

[4] = tested on: LOC_OS03G12390-cb001
How it was run: as §1

[5] = tested on: LOC_OS03G27990-cb004
How it was run: as §1

[6] = tested on: LOC_OS03G50450-cb001
How it was run: as §1

[7] = tested on: LOC_OS03G50810-cb003
How it was run: as §1

[8] = tested on: LOC_OS04G35114-cb001
How it was run: as §1

[9] = tested on: T1, LOC_OS04G38480-cb003
T1 sequence (whole entry): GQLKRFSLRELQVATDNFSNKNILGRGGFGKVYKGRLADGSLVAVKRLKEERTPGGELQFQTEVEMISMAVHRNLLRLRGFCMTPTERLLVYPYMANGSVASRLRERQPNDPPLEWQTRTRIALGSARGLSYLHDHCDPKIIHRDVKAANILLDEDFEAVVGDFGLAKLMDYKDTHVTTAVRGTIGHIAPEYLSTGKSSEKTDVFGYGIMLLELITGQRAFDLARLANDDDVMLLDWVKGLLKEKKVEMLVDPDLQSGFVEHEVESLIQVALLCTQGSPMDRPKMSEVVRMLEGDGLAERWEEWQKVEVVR
How it was run: as §1

[10] = tested on: T2, LOC_OS04G41100-cb001
T2 sequence (whole entry): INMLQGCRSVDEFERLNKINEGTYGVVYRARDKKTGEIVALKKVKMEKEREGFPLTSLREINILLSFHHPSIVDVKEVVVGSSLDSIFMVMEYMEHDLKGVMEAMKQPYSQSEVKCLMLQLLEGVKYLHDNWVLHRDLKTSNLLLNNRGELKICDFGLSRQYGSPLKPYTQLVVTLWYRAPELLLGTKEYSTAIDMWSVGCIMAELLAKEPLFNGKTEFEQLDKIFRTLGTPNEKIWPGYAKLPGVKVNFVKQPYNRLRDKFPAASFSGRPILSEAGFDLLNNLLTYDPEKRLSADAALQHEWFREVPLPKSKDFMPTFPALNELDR
How it was run: as §1

[11] = tested on: LOC_OS04G57630-cb004
How it was run: as §1

[12] = tested on: LOC_OS05G07850-cb002
How it was run: as §1

[13] = tested on: LOC_OS05G16824-cb004
How it was run: as §1

[14] = tested on: LOC_OS05G28520-cb001
How it was run: as §1

[15] = tested on: LOC_OS05G30820-cb001
How it was run: as §1

[16] = tested on: LOC_OS05G43570-cb004
How it was run: as §1

[17] = tested on: LOC_OS06G16330-cb003
LOC_OS06G16330-cb003, sequence (as listed by the source): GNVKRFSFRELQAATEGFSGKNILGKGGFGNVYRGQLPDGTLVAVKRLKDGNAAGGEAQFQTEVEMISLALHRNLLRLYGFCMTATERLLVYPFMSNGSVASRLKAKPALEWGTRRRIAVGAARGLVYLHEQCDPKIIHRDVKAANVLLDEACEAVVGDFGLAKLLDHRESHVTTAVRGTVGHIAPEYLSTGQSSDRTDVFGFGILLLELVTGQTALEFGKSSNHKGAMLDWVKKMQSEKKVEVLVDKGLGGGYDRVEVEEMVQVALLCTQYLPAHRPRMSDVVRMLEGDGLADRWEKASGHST
How it was run: as §1

[18] = tested on: T3, LOC_OS06G22820-cb001
T3 sequence (whole entry): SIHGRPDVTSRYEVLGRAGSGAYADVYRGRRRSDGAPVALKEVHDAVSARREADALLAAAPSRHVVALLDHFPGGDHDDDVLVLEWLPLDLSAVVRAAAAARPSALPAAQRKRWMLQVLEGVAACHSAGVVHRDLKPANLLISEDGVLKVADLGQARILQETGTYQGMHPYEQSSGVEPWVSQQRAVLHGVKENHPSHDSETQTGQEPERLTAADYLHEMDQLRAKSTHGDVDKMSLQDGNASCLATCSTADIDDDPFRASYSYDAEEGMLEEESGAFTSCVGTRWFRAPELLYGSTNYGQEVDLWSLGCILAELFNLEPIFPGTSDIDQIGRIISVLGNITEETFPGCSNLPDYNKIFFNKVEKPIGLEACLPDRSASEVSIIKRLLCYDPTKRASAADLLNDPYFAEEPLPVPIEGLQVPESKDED
How it was run: as §1

[19] = tested on: LOC_OS07G06570-cb004
How it was run: as §1

[20] = tested on: LOC_OS07G07230-cb001
How it was run: as §1

SMILES	thermal shift delta Tm [1]	thermal shift delta Tm [2]	thermal shift delta Tm [3]	thermal shift delta Tm [4]	thermal shift delta Tm [5]	thermal shift delta Tm [6]	thermal shift delta Tm [7]	thermal shift delta Tm [8]	thermal shift delta Tm [9]	thermal shift delta Tm [10]	thermal shift delta Tm [11]	thermal shift delta Tm [12]	thermal shift delta Tm [13]	thermal shift delta Tm [14]	thermal shift delta Tm [15]	thermal shift delta Tm [16]	thermal shift delta Tm [17]	thermal shift delta Tm [18]	thermal shift delta Tm [19]	thermal shift delta Tm [20]
COc1ccc(S(=O)(=O)N(CCO)c2ccccc2CN(C)C/C=C/c2ccc(Cl)cc2)cc1 [KN-93 Phosphate]	0.73 °C	-0.27 °C	0.31 °C	-0.19 °C	0.2 °C	0.48 °C	0.29 °C	0.92 °C	1.75 °C	0.58 °C	0.49 °C	0.97 °C	1.97 °C	0.31 °C	0.17 °C	0.27 °C	-0.14 °C	0.35 °C	1.18 °C	0.21 °C
CNC(=O)c1ccc(-c2cnc3ncc(Cc4ccc5ncccc5c4)n3n2)cc1F	0.61 °C	0.23 °C	0.48 °C	-0.1 °C	0.21 °C	0.36 °C	0.27 °C	0.19 °C	2.02 °C	0.27 °C	0.55 °C	0.67 °C	-1.29 °C	0.04 °C	0.18 °C	0.63 °C	-2.08 °C	0.46 °C	1.26 °C	0.89 °C
C=CC(=O)Nc1cc(Nc2nccc(-c3cn(C)c4ccccc34)n2)c(OC)cc1N(C)CCN(C)C [Osimertinib (AZD9291)]	1.63 °C	0.52 °C	0.78 °C	4.71 °C	0.93 °C	0.74 °C	2.65 °C	6.25 °C	2.86 °C	0.51 °C	0.2 °C	13.5 °C	-1.95 °C	0.53 °C	0.54 °C	0.3 °C	5.5 °C	0.25 °C	1.03 °C	0.47 °C

Source: the supplement of paper PMC9694430
